Screening data from PubChem.
HT1080-NT tox – qHTS for induction of synthetic lethality in tumor cells producing 2HG: qHTS for the HT-1080-NT fibrosarcoma cell line | Potency, µM (top dose mostly 46.1 µM), for the others: at the top dose activity, negative = less viability, actives largely listed as cytotoxic | AID 686970, 2013 | 360,000 tested, 1.6% active | HT-1080-NT fibrosarcoma viability, CellTiter-Glo ATP luminescence, 48 h;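 note: NT is the 2HG producing partner of a matched IDH1 knockdown line; 0% = DMSO-treated cells and -100% = media-only wells without cells; nearly all actives have a fitted effect of over 55% in size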
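750 cells/well, RPMI + 5% FBS; 2 h settle, compound pin-transfer, 48 h at 37 degrees C. CellTiter-Glo 10 min RT, luminescence. Normalized to DMSO and media-only wells.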
SW480 rerep – A quantitative high throughput screen for small molecules that induce DNA re-replication in SW480 colon adenocarcinoma cells | SW480 DNA re-replication, Hoechst DNA content imaging, 48 h | Potency, µM (series often up to 46.1 µM), inactives show at the highest dose re-replication activation, actives largely listed as activators | 340,000 tested, 1.8% active | AID 624297, 2012; note: % of control where 0% means no effect; nearly all actives have a fitted effect of over 55% in size
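SW480 cells exposed to compounds for 48 hr at 37 C, 5% CO2, then Hoechst-stained 40 min. Nuclear DNA content imaged by fluorescence scanning (405 nm excitation, 500-530 nm emission); re-replication scored as increased high-intensity nuclei.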
HT1080 IDH1KD tx – qHTS for induction of synthetic lethality in tumor cells producing 2HG: qHTS for the HT-1080-IDH1KD cell line | 360,000 tested, 2% active | AID 686971, 2013 | HT-1080 IDH1 knockdown viability, ATP luminescence, 48 h | Potency, µM (doses to about 46.1 µM), for inactives: at the highest dose activity, negative = toxicity, usual class: cytotoxic;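 note: 0% = DMSO wells and -100% = cell-free medium wells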
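Assay cells: HT-1080 with IDH1 knockdown, 750 per well, RPMI/5% FBS. Exposure: 48 h at 37 °C following 2 h pre-incubation. Read: CellTiter-Glo luminescence; fitted concentration-response, curve class assigned.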
KB-3-1 cytotox – qHTS assay for MDR1-selective chemotherapeutics: Primary screen using the parental adenocarcinoma cell KB-3-1. AID 1347075, 2019. 400,000 tested, 1.4% active. KB-3-1 viability, CellTiter-Glo ATP luminescence, 72 h. Potency, µM (titrated, usually from 46.1 µM), hits mostly cytotoxic; note: % is set by controls: 0 for no effect and ±100 for the full control effect; nearly all actives have a fitted effect of over 60% in size
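KB-3-1 parental drug-naive adenocarcinoma cells in DMEM/10% FBS, incubated 72 h at 37 C with pin-transferred compounds across a concentration series. Viability by CellTiter-Glo luminescence; concentration-response curves fitted after normalization.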
MCF10A rerep – A quantitative high throughput screen for small molecules that induce DNA re-replication in MCF 10a normal breast cells. MCF 10A DNA re-replication, Hoechst nuclear intensity, 48 h. Potency, µM (series often up to 46.1 µM), for the others: top-dose activity, positive = re-replication, actives largely listed as activators. 350,000 tested, 2.9% active; note: % of control where 0% means no effect; nearly all actives have a fitted effect of over 50% in size
KB-V1 cytotox – qHTS assay for MDR1-selective chemotherapeutics: Primary screen using the drug-selected MDR subline cells KB-V1; KB-V1 MDR cells viability, CellTiter-Glo, 72 h; Potency, µM (titrated, usually from 46.1 µM), usual class: cytotoxic; 400,000 tested, 3.4% active; AID 1347076, 2019; note: % is set by controls: 0 for no effect and ±100 for the full control effect; nearly all actives have a fitted effect of over 60% in size
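Drug-selected KB-V1 cells, grown in DMEM lacking phenol red with 10% FBS, receive compound titrations; after three days at 37 degrees C, surviving cell ATP is quantified by CellTiter-Glo luminescence and responses normalized and curve-fitted.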
An asterisk follows results filed as active; [ ] = remark or other dose. Rows were chosen to be rich in hits. Some 8% of all compounds tested hit in one or more screens of this group. Calls come from the whole dose curve; as a rule, active = well fitted curve in the direction sought with a large enough effect; inconclusive = small, poorly fitted or top-dose-only effect, or another doubt; inactive = no such curve, though single readings can be large; an effect the other way counts as inactive or inconclusive. Potency is the fitted concentration of half-maximal effect.

CC(C)(C)c1cc(Cl)c(O)c(NC(=S)NC(=O)c2cccnc2)c1 was read as HT1080-NT tox -23%, SW480 rerep -16%, HT1080 IDH1KD tx inconclusive, KB-3-1 cytotox inactive, MCF10A rerep 15µM* and KB-V1 cytotox inconclusive.
Screening O=[N+]([O-])c1ccc(N/N=C/c2cccc(O)c2O)c(S(=O)(=O)N2CCOCC2)c1 returned HT1080-NT tox -13%, SW480 rerep 4.1µM*, HT1080 IDH1KD tx -8%, KB-3-1 cytotox inconclusive, MCF10A rerep 22% and KB-V1 cytotox inconclusive.
COc1cc(C(=O)N2CCN(CCc3ccccn3)CC2)cc(OC)c1OC was read as KB-3-1 cytotox inactive and KB-V1 cytotox inactive.
`CC(C)C(c1nnnn1C(C)(C)C)N1CCC(Cc2ccccc2)CC1` (stereo not drawn) gave HT1080-NT tox 0%, SW480 rerep 7%, HT1080 IDH1KD tx -10%, KB-3-1 cytotox inactive, MCF10A rerep 21µM* and KB-V1 cytotox inconclusive.
For COc1ccc(Cn2nnnc2C(C(C)C)N2CCN(c3ccccc3OC)CC2)cc1 (stereo not drawn) the results were HT1080-NT tox -18%, SW480 rerep 1%, HT1080 IDH1KD tx -1%[9.24 µM], KB-3-1 cytotox 18µM*, MCF10A rerep 8% and KB-V1 cytotox inconclusive.
Screening COc1cccc(-c2nc(CS(=O)(=O)CC(=O)NCCc3ccc(Cl)cc3)c(C)o2)c1 returned KB-3-1 cytotox inactive and KB-V1 cytotox inactive.
CC(C)C[C@@H](CN1CCCC1CN1C(=S)NC[C@@H]1Cc1ccccc1)N1C[C@H](Cc2ccc(O)cc2)N(CCc2ccccc2)C1=S (stereo partly drawn) was read as HT1080-NT tox inconclusive, HT1080 IDH1KD tx -1%, KB-3-1 cytotox inconclusive and KB-V1 cytotox inconclusive.
Screening COc1ccc(OC)c(C(=O)c2coc3ccc(OC(C)=O)cc23)c1 returned HT1080-NT tox -20%, SW480 rerep inconclusive, HT1080 IDH1KD tx inconclusive, KB-3-1 cytotox inactive, MCF10A rerep 21µM* and KB-V1 cytotox inactive.
COc1cccc(N2C(=O)CSC23C(=O)N(Cc2ccccc2F)c2ccccc23)c1 (stereo not drawn) was read as KB-3-1 cytotox inactive and KB-V1 cytotox inconclusive.
For COC(=O)CCN(c1ccccc1)S(=O)(=O)c1cc(-c2cc(C)no2)ccc1OC the results were HT1080-NT tox -15%, SW480 rerep 4%, HT1080 IDH1KD tx 3%, KB-3-1 cytotox inactive, MCF10A rerep 11% and KB-V1 cytotox inactive.
For CCc1cc2cc(C)ccc2nc1SCC(=O)NC1CCCC1 the results were HT1080-NT tox 3%, SW480 rerep 11%, HT1080 IDH1KD tx 8%, KB-3-1 cytotox inactive, MCF10A rerep 11% and KB-V1 cytotox inconclusive.
For Cc1ccc(S(=O)(=O)Cc2ccc(C(=O)N3CCN(c4cc(C)ccc4C)CC3)o2)cc1 the results were HT1080-NT tox 13%, SW480 rerep 2%, HT1080 IDH1KD tx 5%, KB-3-1 cytotox inconclusive, MCF10A rerep inconclusive and KB-V1 cytotox 18µM*.
Screening CCOC(=O)N1CCN(C(=O)C2CCN(C(=O)c3cc4sccc4n3CC)CC2)CC1 returned HT1080-NT tox 3%, SW480 rerep -8%, HT1080 IDH1KD tx 0%, KB-3-1 cytotox inactive, MCF10A rerep -3% and KB-V1 cytotox inactive.
Screening CSc1ccccc1C(=O)Nc1nc2ccccc2[nH]1 returned HT1080-NT tox 2%, SW480 rerep 1%, HT1080 IDH1KD tx 23%, KB-3-1 cytotox inactive, MCF10A rerep 0% and KB-V1 cytotox inactive.
Screening Cn1c2ccccc2c(=O)c2c(=O)n(C3CCCCCC3)c(C3CCCCC3)nc21 returned HT1080-NT tox 0%, SW480 rerep 4%, HT1080 IDH1KD tx 4%, KB-3-1 cytotox inconclusive, MCF10A rerep inconclusive and KB-V1 cytotox inconclusive.
CC(=O)N1CCN(S(=O)(=O)c2cccc(C(=O)OCc3cccc(F)c3)c2)CC1 was read as HT1080-NT tox -6%, SW480 rerep -9%, HT1080 IDH1KD tx 0%, KB-3-1 cytotox inactive, MCF10A rerep -5% and KB-V1 cytotox 18µM*.
For CCN1CCN(c2ccc(S(=O)(=O)N3CCCCC3)cc2NC(=O)COc2ccc(Cl)c(C)c2)CC1 the results were HT1080-NT tox -4%, SW480 rerep 16µM*, HT1080 IDH1KD tx -14%, KB-3-1 cytotox inactive, MCF10A rerep 1% and KB-V1 cytotox inactive.
`O=C(Nc1nnc(-c2ccccc2)o1)c1nc2ccccc2s1` gave HT1080-NT tox -2%, SW480 rerep -4%, HT1080 IDH1KD tx -24%, KB-3-1 cytotox inactive, MCF10A rerep 23µM* and KB-V1 cytotox inactive.
Screening CCCCOc1ccc(C(=O)NCC(=O)OC2CCOC2=O)cc1 (stereo not drawn) returned HT1080-NT tox -6%, SW480 rerep inconclusive, HT1080 IDH1KD tx -2%, KB-3-1 cytotox inconclusive, MCF10A rerep 3.3µM* and KB-V1 cytotox inactive.
Screening CSc1nnc(CSCc2ccc(Cl)cc2Cl)n1-c1ccccc1 returned HT1080-NT tox 0%, SW480 rerep 19%, HT1080 IDH1KD tx inconclusive, KB-3-1 cytotox inactive, MCF10A rerep 11µM* and KB-V1 cytotox inconclusive.
Screening CC(C)N1C(=O)S/C(=C\c2ccc(-c3ccc(Cl)c(C(=O)O)c3)o2)C1=O returned HT1080-NT tox -23%, SW480 rerep 1%, HT1080 IDH1KD tx -17%, KB-3-1 cytotox inactive, MCF10A rerep inconclusive and KB-V1 cytotox inactive.
`CC(C)C(N)c1csc(Nc2nncc3ccccc23)n1` (stereo not drawn) gave HT1080-NT tox inconclusive, HT1080 IDH1KD tx inconclusive, KB-3-1 cytotox inactive and KB-V1 cytotox inconclusive.
`CC1CC(C)CN(S(=O)(=O)c2ccc(C(=O)Nc3nnc(-c4cccs4)o3)cc2)C1` (stereo not drawn) gave HT1080-NT tox 14µM*, SW480 rerep 25%[9.22 µM], HT1080 IDH1KD tx inconclusive, KB-3-1 cytotox inconclusive, MCF10A rerep inconclusive and KB-V1 cytotox 13µM*.
O=C(Nc1ccc2c(c1)CCC2)c1cnn2c1NC(c1ccco1)CC2C(F)(F)F (stereo not drawn) was read as HT1080-NT tox inconclusive, SW480 rerep 25%, HT1080 IDH1KD tx 23µM*, KB-3-1 cytotox inactive, MCF10A rerep inconclusive and KB-V1 cytotox inactive.
